Results: PubChem BioAssay AID588325 (National Center for Advancing Translational Sciences (NCATS), 2011)
Inconclusive results are not listed. Calls of active or inactive are those of the source. Calls come from the whole dose curve; as a rule, active = well fitted curve in the direction sought with a large enough effect; inconclusive = small, poorly fitted or top-dose-only effect, or effect the other way, or another doubt; inactive = no such curve, though single readings can be large or run the other way.

Assay: Confirmatory Assay to Find Inhibitors of T. brucei phosphofructokinase: Cytotoxictity in KB-3-1
Conditions: KB-3-1 human cells cytotoxicity counter-screen; series mostly up to 46.1 µM
Source text: Various species of the protozoan family Trypanosomatidae are responsible for a range of serious human diseases in tropical and subtropical areas of the world. […] Many of the disorders caused by trypanosomatids are fatal if left untreated, but most currently used drugs are inefficient and toxic.
Oxidative metabolism involving the mitochondrial tricarboxylic acid cycle and oxidative phosphorylation are repressed in these parasites, and recent RNA interference (RNAi) experiments have shown that even partial depletion of certain individual glycolytic enzymes can lead to the death of cultured parasites. One such glycolytic enzyme, phosphofructokinase (PFK), catalyzes the formation of fructose-1,6-bisphosphate (F1,6BP) and ADP from fructose-6-phosphate (F6P) and ATP, and in many metabolic circumstances makes an important contribution to the control of flux through the glycolytic pathway. As a specific glycolytic target, PFK is particularly attractive as it catalyzes the first irreversible step in glycolysis, and structural and kinetic studies have shown very substantial and essential differences from corresponding host enzymes, allowing for the discovery of parasite-selective inhibitors.
Confirmed qHTS active compounds were tested for toxicity against the KB-3-1 human cervical carcinoma cell lines. This line havs historically been used as representative human cells in in vitro Trypanosoma assays, and so provide a relevant surrogate for human cells in testing Tb PFK inhibitor toxicity.
NIH Chemical Genomics Center [NCGC]
NIH Molecular Libraries Probe Centers Network [MLPCN]
Assay Submitter (PI): Malcom Walkinshaw, University of Edinburg
KB-3-1 cells were dispensed into white solid 1536-microwell plates in 5 uL media (high glucose DMEM, 10% FBS) with a Thermo Multidrop. The plates were incubated at 37 degrees Celsius for 2 hours, and subsequently treated with compounds using the Kalypsys pin tool, delivering 23 nL of test compounds to each well. The plates were then incubated for an additional 72 hours at 37 degrees Celsius. Cytotoxicity was assessed by adding 2.5 uL of Cell-Titer Glo (Promega, Madison, WI) via Multidrop, incubating at room temperature for 10 min and reading luminescence on the Perkin Elmer ViewLux using a 1 second exposure and 1x binning. DMSO-treated cells were included as negative control, while media-only wells were used as a positive control equivalent to 100% cell toxicity for the sake of data normalization.

Row | Structure (SMILES) | outcome
1 | Cc1cc(NS(=O)(=O)c2ccc(NC(=O)Cc3ccc(C)c(C)c3)cc2)no1 | inactive
2 | Cc1cc(NS(=O)(=O)CCNC(=O)Cc2ccc(Cl)c(Cl)c2)no1 | inactive
3 | Cc1cc(NS(=O)(=O)c2ccc(NC(=O)Cc3ccc(Cl)c(Cl)c3)cc2)n(C)n1 | inactive
4 | Cc1cc(NS(=O)(=O)c2ccc(NC(=O)Cc3ccc(C)c(F)c3)cc2)no1 | inactive
5 | Cc1cc(NC(=O)c2ccc(NC(=O)Cc3ccc(Cl)c(Cl)c3)cc2)no1 | inactive
6 | Cc1cc(NS(=O)(=O)c2ccc(NS(=O)(=O)Cc3ccc(Cl)c(Cl)c3)cc2)no1 | inactive
7 | O=C(Cc1ccc(Cl)c(Cl)c1)Nc1ccc(S(=O)(=O)O)cc1 | inactive
8 | Cc1cc(NS(=O)(=O)c2ccc(NC(=O)c3ccc(Cl)c(Cl)c3)cc2)no1 | inactive
9 | Cc1cc(NS(=O)(=O)c2ccc(NC(=O)Cc3ccc4ccccc4c3)cc2)no1 | inactive
10 | Cc1cc(NS(=O)(=O)c2ccc(NC(=O)Cc3ccc(Cl)c(F)c3)cc2)no1 | inactive
11 | Cc1cc(NS(=O)(=O)c2ccc(N(C)C(=O)Cc3ccc(Cl)c(Cl)c3)cc2)no1 | inactive
12 | COc1ccc(CC(=O)Nc2ccc(S(=O)(=O)Nc3cc(C)on3)cc2)cc1C | inactive
13 | Cc1cc(NS(=O)(=O)c2ccc(NCCc3ccc(Cl)c(Cl)c3)cc2)no1 | inactive
14 | Cc1cc(NS(=O)(=O)Cc2ccc(NC(=O)Cc3ccc(Cl)c(Cl)c3)cc2)no1 | inactive
15 | O=C(Cc1ccc(Cl)c(Cl)c1)Nc1ccc(S(=O)(=O)Nc2ccc(C(=O)O)cc2)cc1 | inactive
16 | Cc1cc(NS(=O)(=O)c2ccc(NC(=O)CCc3ccc(Cl)c(Cl)c3)cc2)no1 | inactive
17 | Cc1cc(NS(=O)(=O)c2ccc(NC(=O)Cc3ccc(Cl)cc3)cc2)no1 | inactive
18 | O=C(Cc1ccc(Cl)c(Cl)c1)Nc1ccc(S(=O)(=O)Nc2ccon2)cc1 | inactive
19 | O=C(Cc1ccc(Cl)c(Cl)c1)Nc1ccc(S(=O)(=O)Nc2cncnc2)cc1 | inactive
20 | Cc1cc(NS(=O)(=O)c2cccc(NC(=O)Cc3ccc(Cl)c(Cl)c3)c2)no1 | inactive
21 | COc1ccc(CC(=O)Nc2ccc(S(=O)(=O)Nc3cc(C)on3)cc2)cc1OC | inactive
22 | O=C(Cc1ccc(Cl)c(Cl)c1)Nc1ccc(S(=O)(=O)Nc2cccc(C(=O)O)c2)cc1 | inactive
23 | Cc1cc(NS(=O)(=O)c2ccc(C(=O)NCc3ccc(Cl)c(Cl)c3)cc2)no1 | inactive
24 | Cc1cc(NS(=O)(=O)c2ccc(NC(=O)Cc3cccc(Cl)c3)cc2)no1 | inactive
25 | Cc1cc(NS(=O)(=O)C2CCN(C(=O)Cc3ccc(Cl)c(Cl)c3)CC2)no1 | inactive
26 | Cc1cc(NS(=O)(=O)c2ccc(NC(=O)C(C)(C)c3ccc(Cl)c(Cl)c3)cc2)no1 | inactive
27 | Cc1cc(NS(=O)(=O)c2ccc(NC(=O)Cc3ccc(Cl)cc3Cl)cc2)no1 | inactive
28 | Cc1cc(N[S+](=O)([O-])c2ccc3cc(NC(=O)Cc4ccc(Cl)c(Cl)c4)ccc3c2)no1 | inactive
